The source of these data is PubChem BioAssay (EPA / NIEHS).

Assay [1] can be described thus: ATG_TAL_CIS: Attagene CIS-FACTORIAL HepG2 Assay for human TAL Basal Promoter (AID 2282966; active = hit-call score of the fitted dose curve at least 0.9, where 1 is the maximum; inactive = score below 0.9;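 note: background control endpoint measuring basal TAL promoter reporter mRNA not a specific factor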). The following applies: HepG2 Attagene cis-factorial TAL promoter reporter; actives raise or lower the signal. The method in brief: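 Endogenous transcription-factor activity is sensed in HepG2 cells through transfected cis-promoter reporter constructs. After 24 h dosing, reporter transcripts are quantified by RT-PCR and capillary electrophoresis. Gain or loss of signal is fitted relative to DMSO.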

A short description of assay [2]: ATG_TGFb_CIS: Attagene CIS-FACTORIAL HepG2 Assay for human Transforming Growth Factor (TGF) (AID 2282967; active = hit-call score of the fitted dose curve at least 0.9, where 1 is the maximum; inactive = score below 0.9). The following applies: HepG2 Attagene CIS TGFb reporter, mRNA transcription; actives raise or lower the signal. In outline:
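Liver HepG2 line, cis-factorial reporter panel, 24 h dosing. Quantitation: RT-PCR products labeled with 6-FAM, cut with HpaI, resolved by capillary electrophoresis; DMSO-referenced bidirectional analysis.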

Assay [3] can be described thus: ATG_VDRE_CIS: Attagene CIS-FACTORIAL HepG2 Assay for human Vitamin D Receptor Element (VDRE) (AID 2282968; active = hit-call score of the fitted dose curve at least 0.9, where 1 is the maximum; inactive = score below 0.9). The following applies: HepG2 VDRE cis-reporter transcription, actives raise or lower the signal. The method in brief: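 Transfected HepG2 reporter cells, chemical treatment 24 h. RNA isolated, cDNA amplified with reporter-specific primers, products analysed by capillary electrophoresis. Endpoint fitted in both directions versus DMSO.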

In assay [4] the target is Estrogen receptor (Homo sapiens) (UniProt P03372). In words: ATG_ERa_TRANS: Attagene TRANS-FACTORIAL HepG2 Assay for human Estrogen Receptor alpha (ERa) (AID 2282970). The following applies: HepG2 Attagene TRANS ERa GAL4 reporter, mRNA. The method in brief: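 Transfected HepG2 cells carrying GAL4-UAS-driven reporter units were dosed for 24 hours. Total RNA was reverse-transcribed, reporter sequences PCR-amplified, FAM-labelled, HpaI-digested and resolved by capillary electrophoresis. Increases over DMSO control defined activity.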
Chain of Estrogen receptor (Homo sapiens) (P03372 whole entry, looked up, the tested form may be a part): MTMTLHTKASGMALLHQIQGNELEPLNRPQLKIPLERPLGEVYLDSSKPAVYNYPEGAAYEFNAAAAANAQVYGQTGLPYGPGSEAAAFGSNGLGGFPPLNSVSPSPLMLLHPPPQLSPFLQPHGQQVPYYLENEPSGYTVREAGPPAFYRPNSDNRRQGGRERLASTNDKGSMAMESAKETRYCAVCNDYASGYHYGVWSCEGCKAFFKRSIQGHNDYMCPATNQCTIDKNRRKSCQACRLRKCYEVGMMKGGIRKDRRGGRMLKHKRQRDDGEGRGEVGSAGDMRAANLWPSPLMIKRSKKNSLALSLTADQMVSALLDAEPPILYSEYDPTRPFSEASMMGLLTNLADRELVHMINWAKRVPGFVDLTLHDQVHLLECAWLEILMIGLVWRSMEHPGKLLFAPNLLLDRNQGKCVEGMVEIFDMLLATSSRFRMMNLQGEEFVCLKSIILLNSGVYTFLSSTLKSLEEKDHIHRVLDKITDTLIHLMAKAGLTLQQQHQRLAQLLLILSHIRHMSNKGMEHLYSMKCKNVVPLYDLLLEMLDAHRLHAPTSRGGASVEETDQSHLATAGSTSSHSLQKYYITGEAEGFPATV

Assay [5] addresses X-box-binding protein 1 (Homo sapiens) (UniProt P17861). Kind of assay: ATG_Xbp1_CIS: Attagene CIS-FACTORIAL HepG2 Assay for human X-box Binding Protein 1 (XBP1) (AID 2282972; active = hit-call score of the fitted dose curve at least 0.9, where 1 is the maximum; inactive = score below 0.9). The following applies: HepG2 XBP1 cis-element reporter, Attagene multiplex; actives raise or lower the signal. The method in brief: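 Human hepatoma HepG2, cis-element reporter system, 24 h treatment; mRNA quantified by RT-PCR/CE fluorescence; fit relative to DMSO.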

Assay [6] can be described thus: ATG_M_19_TRANS: Attagene TRANS-FACTORIAL HepG2 Assay for M19 Transcription Factor (Internal Marker) (AID 2282974). The following applies: HepG2 Attagene TRANS-FACTORIAL M19 internal marker reporter. The method in brief: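 Cells: human HepG2, transiently transfected with multiplexed reporter transcription units. Exposure: 24 h. Detection: RT-PCR of reporter mRNA with capillary electrophoresis. Analysis: gain-of-signal vs DMSO.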

Assay [7] concerns the target Glucocorticoid receptor (Homo sapiens) (UniProt P04150). In words: ATG_GR_TRANS: Attagene TRANS-FACTORIAL HepG2 Assay for human Glucocorticoid Receptor (GR) (AID 2282978).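 Note: activators score as hits since higher reporter transcript over DMSO is fitted.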 The following applies: HepG2 Attagene TRANS GR reporter, mRNA transcription. The method in brief: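 In this trans-factorial format, exogenous NR-GAL4 chimeric proteins in transfected HepG2 cells regulate GAL4-UAS reporter transcription. After 24 h treatment, reporter mRNA induction relative to DMSO is read by RT-PCR and capillary electrophoresis.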

The target of assay [8] is Bile acid receptor (Homo sapiens) (UniProt Q96RI1). Kind of assay: ATG_FXR_TRANS: Attagene TRANS-FACTORIAL HepG2 Assay for Farnesoid X Receptor (FXR) (AID 2282979).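 Note: hits raise reporter mRNA above DMSO so AC50 marks FXR activation.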 The following applies: HepG2 Attagene TRANS FXR-GAL4 reporter transcription. The method in brief:
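Chimeric FXR-GAL4 activity in transiently transfected human HepG2 liver cells is scored as induction of reporter mRNA after 24 h of dosing. Detection uses RT-PCR with fluorescent labelling and capillary electrophoresis, with DMSO serving as baseline.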

The target of assay [9] is Oxysterols receptor LXR-alpha (Homo sapiens) (UniProt Q13133). In words: ATG_LXRa_TRANS: Attagene TRANS-FACTORIAL HepG2 Assay for human Liver X Receptor alpha (LXRa) (AID 2282980). The following applies: HepG2 Attagene TRANS reporter, LXRa transactivation. In outline:
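Transient HepG2 transfectants, 24 h dosing, RT-PCR/CE mRNA reporter quantitation; gain-of-signal vs DMSO.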

Assay [10] is described as follows: ATG_M_32_TRANS: Attagene TRANS-FACTORIAL HepG2 Assay for M32 Transcription Factor (Internal Marker) (AID 2282984).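 Note: transcript level of a background control reporter unit measured by RT-PCR and capillary electrophoresis.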 The following applies: HepG2 Attagene TRANS M32 internal marker reporter. The method in brief: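 Fluorescence-detected mRNA induction, HepG2 liver cells, 24 h after dosing. Multiple GAL4-UAS reporter units introduced by transient transfection; background-control endpoint analysed for gain of signal against DMSO.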

Assay [11] deals with Nuclear receptor subfamily 4 group A member 2 (Homo sapiens) (UniProt P43354). Kind of assay: ATG_NURR1_TRANS: Attagene TRANS-FACTORIAL HepG2 Assay for human Nuclear Receptor Related Protein 1 (NURR1) (AID 2282985). The following applies: HepG2 Attagene TRANS reporter, mRNA readout. In outline:
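Chimeric NR-Gal4 proteins were expressed in human HepG2 cells bearing GAL4-UAS reporter units, and induced reporter mRNA was quantified 24 h post-dosing by RT-PCR and capillary electrophoresis.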

Assay [12] addresses Transcriptional activator Myb (Homo sapiens) (UniProt P10242). Kind of assay: ATG_Myb_CIS: Attagene CIS-FACTORIAL HepG2 Assay for human Myeloblastosis (Myb) Proto-Oncogene Transcription Factor (AID 2282986; active = hit-call score of the fitted dose curve at least 0.9, where 1 is the maximum; inactive = score below 0.9). The following applies: HepG2 Attagene CIS-FACTORIAL Myb reporter transcription; actives raise or lower the signal. The method in brief: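 Steps: transfect HepG2 with cis-regulated reporter units; dose with chemical for 24 h; isolate RNA, reverse-transcribe, PCR-amplify and FAM-label reporter sequences; digest with HpaI; resolve by capillary electrophoresis. Activity fitted in both directions relative to DMSO.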

In assay [13] the target is Nuclear respiratory factor 1 (Homo sapiens) (UniProt Q16656). In words: ATG_NRF1_CIS: Attagene CIS-FACTORIAL HepG2 Assay for human Nuclear Respiratory Factor 1 (NRF1) Orphan Gene (AID 2282987; active = hit-call score of the fitted dose curve at least 0.9, where 1 is the maximum; inactive = score below 0.9). The following applies: HepG2 NRF1 cis-element reporter, Attagene multiplex; actives raise or lower the signal. The method in brief: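 Fluorescence intensity of labelled reporter cDNA fragments, resolved by capillary electrophoresis, served as readout for NRF1 cis-element activity. Transiently transfected HepG2 cells were dosed for 24 hours; activity in either direction was fitted against DMSO negative control.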
Chain of Nuclear respiratory factor 1 (Homo sapiens) (Q16656 whole entry, looked up, the tested form may be a part): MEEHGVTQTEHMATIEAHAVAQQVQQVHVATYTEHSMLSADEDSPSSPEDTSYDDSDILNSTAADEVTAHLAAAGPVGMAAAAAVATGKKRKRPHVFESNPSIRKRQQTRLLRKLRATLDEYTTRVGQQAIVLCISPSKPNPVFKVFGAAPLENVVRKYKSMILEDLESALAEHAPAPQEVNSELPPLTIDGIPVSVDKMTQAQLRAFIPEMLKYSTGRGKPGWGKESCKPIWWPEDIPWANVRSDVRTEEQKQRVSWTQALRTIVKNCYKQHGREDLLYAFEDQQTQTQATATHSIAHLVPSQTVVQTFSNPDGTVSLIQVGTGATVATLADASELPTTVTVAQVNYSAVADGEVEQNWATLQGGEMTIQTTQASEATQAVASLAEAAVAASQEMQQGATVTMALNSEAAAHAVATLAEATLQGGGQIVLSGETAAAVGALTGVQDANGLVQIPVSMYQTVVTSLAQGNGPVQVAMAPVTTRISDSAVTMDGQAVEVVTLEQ

Assay [14] in a line: ATG_GAL4_TRANS: Attagene TRANS-FACTORIAL HepG2 Assay for GAL4 (Internal Marker) (AID 2282976). The following applies: HepG2 Attagene TRANS GAL4 internal marker reporter. The method in brief: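 Fluorescence from capillary electrophoresis of labelled RT-PCR products quantifies reporter mRNA induction after 24 h dosing of HepG2 cells carrying transfected GAL4-UAS reporter transcription units. Vehicle DMSO serves as baseline.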

In assay [15] the target is Estrogen-related receptor gamma (Homo sapiens) (UniProt P62508). In words: ATG_ERRg_TRANS: Attagene TRANS-FACTORIAL HepG2 Assay for human Estrogen-Related Receptor gamma (ERRg) (AID 2282977).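 Note: hits increase reporter signal over DMSO so potencies reflect activators.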 The following applies: HepG2 Attagene TRANS reporter, ERRg transactivation. The method in brief:
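Readout: fluorescent reporter-mRNA fragments resolved by capillary electrophoresis after RT-PCR and HpaI cut. Cells: transiently transfected HepG2 carrying GAL4-UAS reporters driven by exogenous NR-Gal4 chimeras, dosed 24 h. Activity fitted upward relative to DMSO baseline.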

In assay [16] the target is Hepatocyte nuclear factor 4-alpha (Homo sapiens) (UniProt P41235). In words: ATG_HNF4a_TRANS: Attagene TRANS-FACTORIAL HepG2 Assay for human Hepatocyte Nuclear Factor 4 alpha (HNF4a) (AID 2282982). The following applies: HepG2 HNF4a transactivation reporter, mRNA readout. The method in brief:
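Using HepG2 liver cells transfected with GAL4-UAS reporter units, chemical-induced mRNA increases were assessed after 24 hours. Fluorescent RT-PCR fragments were separated by capillary electrophoresis and compared with DMSO negative controls.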

For assay [17], the target named is Oxysterols receptor LXR-beta (Homo sapiens) (UniProt P55055). In words: ATG_LXRb_TRANS: Attagene TRANS-FACTORIAL HepG2 Assay for human Liver X Receptor beta (LXRb) (AID 2282981). The following applies: HepG2 Attagene TRANS GAL4-LXRb reporter, mRNA. The method in brief:
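Liver-derived HepG2 cells transfected with Gal4-responsive reporters were dosed for 24 h. Activation was scored as rise in reporter mRNA, by RT-PCR and capillary electrophoresis, above DMSO baseline.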

Assay [18] in a line: ATG_M_06_TRANS: Attagene TRANS-FACTORIAL HepG2 Assay for M06 Transcription Factor (Internal Marker) (AID 2282983).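 Note: reporter transcript level by RT-PCR then capillary electrophoresis fluorescence.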 The following applies: HepG2 Attagene TRANS M06 internal marker reporter. In outline: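 Human liver HepG2 cells bearing transiently transfected chimeric NR-GAL4 reporter units were treated with chemicals for 24 h. Total RNA was reverse-transcribed, reporter sequences amplified and labelled, then quantified by capillary electrophoresis. Activity was fitted upward relative to DMSO.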

Inconclusive results are not listed. Activity calls are given as the source filed them. Rule for the calls, unless noted: active = hit-call score of the fitted dose curve at least 0.9, where 1 is the maximum; inconclusive = response in the unintended direction; inactive = score below 0.9.

Chain of Glucocorticoid receptor (Homo sapiens) (P04150 whole entry, looked up, the tested form may be a part): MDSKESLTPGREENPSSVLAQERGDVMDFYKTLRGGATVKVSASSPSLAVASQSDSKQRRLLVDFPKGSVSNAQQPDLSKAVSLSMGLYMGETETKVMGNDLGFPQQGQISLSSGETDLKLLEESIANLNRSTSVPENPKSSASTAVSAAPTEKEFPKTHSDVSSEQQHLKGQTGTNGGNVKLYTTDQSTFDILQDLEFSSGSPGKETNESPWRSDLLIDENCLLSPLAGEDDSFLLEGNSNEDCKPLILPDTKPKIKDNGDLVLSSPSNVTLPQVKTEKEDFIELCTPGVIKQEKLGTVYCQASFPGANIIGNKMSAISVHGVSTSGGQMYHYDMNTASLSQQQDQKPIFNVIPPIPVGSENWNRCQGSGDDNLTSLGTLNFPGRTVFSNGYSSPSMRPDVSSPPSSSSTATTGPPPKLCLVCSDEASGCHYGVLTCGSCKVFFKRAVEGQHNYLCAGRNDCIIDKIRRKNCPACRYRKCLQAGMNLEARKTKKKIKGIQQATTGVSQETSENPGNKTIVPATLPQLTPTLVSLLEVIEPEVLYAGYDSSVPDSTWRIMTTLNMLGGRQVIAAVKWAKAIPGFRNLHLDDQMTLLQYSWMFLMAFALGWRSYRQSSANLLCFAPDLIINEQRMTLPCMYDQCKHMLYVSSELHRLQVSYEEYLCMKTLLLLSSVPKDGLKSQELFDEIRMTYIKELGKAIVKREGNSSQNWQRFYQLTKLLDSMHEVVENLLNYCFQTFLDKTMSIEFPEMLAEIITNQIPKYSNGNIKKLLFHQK
Chain of Nuclear receptor subfamily 4 group A member 2 (Homo sapiens) (P43354 whole entry, looked up, the tested form may be a part): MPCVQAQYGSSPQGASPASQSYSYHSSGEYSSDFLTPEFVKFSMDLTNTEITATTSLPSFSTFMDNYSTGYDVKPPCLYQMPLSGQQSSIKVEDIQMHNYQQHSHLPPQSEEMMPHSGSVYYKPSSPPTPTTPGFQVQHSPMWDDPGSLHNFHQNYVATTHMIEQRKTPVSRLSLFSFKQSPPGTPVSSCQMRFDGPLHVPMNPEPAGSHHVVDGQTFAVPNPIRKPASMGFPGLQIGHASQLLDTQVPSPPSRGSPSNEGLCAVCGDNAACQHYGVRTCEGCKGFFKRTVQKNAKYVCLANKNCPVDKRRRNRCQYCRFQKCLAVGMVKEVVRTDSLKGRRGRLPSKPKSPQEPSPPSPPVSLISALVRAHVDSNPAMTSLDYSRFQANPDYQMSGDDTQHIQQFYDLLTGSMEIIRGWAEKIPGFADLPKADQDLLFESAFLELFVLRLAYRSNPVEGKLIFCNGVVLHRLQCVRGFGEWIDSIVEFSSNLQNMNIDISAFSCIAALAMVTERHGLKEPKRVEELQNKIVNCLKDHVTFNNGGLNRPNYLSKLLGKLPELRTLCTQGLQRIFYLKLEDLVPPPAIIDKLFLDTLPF
Chain of Transcriptional activator Myb (Homo sapiens) (P10242 whole entry, looked up): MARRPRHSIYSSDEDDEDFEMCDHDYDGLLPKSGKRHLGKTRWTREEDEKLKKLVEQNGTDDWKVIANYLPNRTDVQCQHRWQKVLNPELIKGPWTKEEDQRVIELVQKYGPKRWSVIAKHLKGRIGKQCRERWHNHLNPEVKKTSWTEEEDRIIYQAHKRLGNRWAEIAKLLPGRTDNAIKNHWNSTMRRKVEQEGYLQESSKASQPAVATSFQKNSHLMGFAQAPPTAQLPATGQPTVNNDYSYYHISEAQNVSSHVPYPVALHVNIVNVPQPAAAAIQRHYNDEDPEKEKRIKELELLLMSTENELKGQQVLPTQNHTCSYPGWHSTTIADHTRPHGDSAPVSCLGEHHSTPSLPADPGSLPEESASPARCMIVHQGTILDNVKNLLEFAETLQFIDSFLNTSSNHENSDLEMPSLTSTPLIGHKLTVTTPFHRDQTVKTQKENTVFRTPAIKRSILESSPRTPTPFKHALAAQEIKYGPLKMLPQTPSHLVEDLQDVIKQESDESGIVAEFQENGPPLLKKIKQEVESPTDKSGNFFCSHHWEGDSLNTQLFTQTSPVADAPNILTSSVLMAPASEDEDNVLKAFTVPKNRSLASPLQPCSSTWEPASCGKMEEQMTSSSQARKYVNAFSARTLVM
Chain of X-box-binding protein 1 (Homo sapiens) (P17861 whole entry, looked up): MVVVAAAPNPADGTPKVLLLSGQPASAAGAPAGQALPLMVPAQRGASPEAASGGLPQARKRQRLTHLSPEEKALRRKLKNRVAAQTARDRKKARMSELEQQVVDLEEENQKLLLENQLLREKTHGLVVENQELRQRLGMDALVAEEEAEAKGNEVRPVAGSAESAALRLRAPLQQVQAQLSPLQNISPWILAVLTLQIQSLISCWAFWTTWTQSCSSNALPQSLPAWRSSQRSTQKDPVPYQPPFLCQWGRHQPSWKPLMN
Chain of Oxysterols receptor LXR-alpha (Homo sapiens) (Q13133 whole entry, looked up): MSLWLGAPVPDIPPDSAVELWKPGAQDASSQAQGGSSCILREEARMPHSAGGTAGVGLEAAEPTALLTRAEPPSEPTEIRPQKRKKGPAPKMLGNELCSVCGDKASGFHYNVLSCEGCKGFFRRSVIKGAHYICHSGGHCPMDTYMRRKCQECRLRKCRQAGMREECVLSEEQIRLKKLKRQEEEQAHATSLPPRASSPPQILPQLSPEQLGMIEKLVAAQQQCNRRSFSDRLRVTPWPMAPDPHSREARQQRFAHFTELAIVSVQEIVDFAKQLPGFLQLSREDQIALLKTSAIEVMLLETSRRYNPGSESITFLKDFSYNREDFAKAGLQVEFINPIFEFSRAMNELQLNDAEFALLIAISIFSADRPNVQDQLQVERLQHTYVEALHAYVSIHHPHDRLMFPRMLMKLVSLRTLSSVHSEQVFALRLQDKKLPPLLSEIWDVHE
Chain of Oxysterols receptor LXR-beta (Homo sapiens) (P55055 whole entry, looked up, the tested form may be a part): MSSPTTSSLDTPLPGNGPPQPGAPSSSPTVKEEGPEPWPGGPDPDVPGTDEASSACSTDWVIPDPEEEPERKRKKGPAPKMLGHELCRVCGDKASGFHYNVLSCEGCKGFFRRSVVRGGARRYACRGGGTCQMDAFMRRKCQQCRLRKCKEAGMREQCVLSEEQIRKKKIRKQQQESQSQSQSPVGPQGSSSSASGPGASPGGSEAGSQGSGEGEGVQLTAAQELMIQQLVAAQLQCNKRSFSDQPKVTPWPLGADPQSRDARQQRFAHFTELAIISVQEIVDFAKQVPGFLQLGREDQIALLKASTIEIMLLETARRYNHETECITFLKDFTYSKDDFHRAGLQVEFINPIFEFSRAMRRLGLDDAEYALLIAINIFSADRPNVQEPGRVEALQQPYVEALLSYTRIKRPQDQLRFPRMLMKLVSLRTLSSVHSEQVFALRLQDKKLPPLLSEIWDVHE
Chain of Bile acid receptor (Homo sapiens) (Q96RI1 whole entry, looked up, the tested form may be a part): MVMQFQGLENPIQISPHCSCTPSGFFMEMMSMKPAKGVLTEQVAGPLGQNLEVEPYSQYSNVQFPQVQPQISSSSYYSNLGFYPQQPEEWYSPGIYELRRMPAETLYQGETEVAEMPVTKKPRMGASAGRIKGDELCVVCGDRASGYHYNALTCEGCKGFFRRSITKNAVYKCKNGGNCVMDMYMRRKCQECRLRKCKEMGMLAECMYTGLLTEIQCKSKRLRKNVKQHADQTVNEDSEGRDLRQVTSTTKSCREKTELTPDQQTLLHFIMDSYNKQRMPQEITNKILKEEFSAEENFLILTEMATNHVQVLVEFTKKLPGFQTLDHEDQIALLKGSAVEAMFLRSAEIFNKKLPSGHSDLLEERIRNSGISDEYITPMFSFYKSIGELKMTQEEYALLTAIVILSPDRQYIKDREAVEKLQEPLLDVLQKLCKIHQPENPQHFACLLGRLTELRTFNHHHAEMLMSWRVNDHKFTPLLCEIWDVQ

`Cc1ccccc1OCC(=O)O`: the result in assay [1], in [2], in assay [3], in [4], in [5] and in assay [6] was inactive. The outcome in assay [7], in assay [8], in assay [9], in assay [10], in assay [11] and in [13] was inactive. For the same compound, in assay [12], the half-maximal activity concentration (AC50) is 164 µM (active).
Take `CCc1cccc(CC)c1N(COC)C(=O)CS(=O)(=O)O`: the call in assay [1], in [2], in assay [4], in assay [5], in assay [6] and in [14] was inactive. For the same compound, the compound was called inactive in assay [15], in assay [7], in assay [8], in assay [16], in assay [10] and in assay [12]. In addition, the outcome in assay [13] was inactive. In addition, the concentration at half-maximal activity (AC50) in assay [3] was 5.6 µM (active).
As for `FC(F)=C(F)C(F)(F)C(F)(F)C(F)(F)C(F)F`, the compound was classed as inactive in assay [1], in assay [2], in assay [3], in assay [4], in [5] and in assay [14]. Besides, the outcome in [15], in assay [8], in [10], in assay [12] and in assay [13] was inactive.
With `O=CC(F)(F)C(F)(F)C(F)(F)F`, the compound was classed as inactive in [1], in [2], in assay [3], in assay [4], in [5] and in [6]. Besides, the result in assay [14], in assay [7], in [8], in assay [9], in [17] and in [16] was inactive. The compound was classed as inactive in assay [10], in [12] and in assay [13].
In the case of `COc1ccccc1NC(=O)c1cc2ccccc2cc1O`, the compound was called inactive in [1], in assay [2], in assay [4], in assay [15], in assay [8] and in assay [9]. Also, the compound was classed as inactive in assay [17], in assay [16], in assay [18], in assay [10] and in [13]. For the same compound, the figures for the concentration at half-maximal activity (AC50) in assay [3], in assay [5] and in assay [12] were 6.49 µM (active), 25.8 µM (active) and 121 µM (active), respectively.
`COC1=CC(=O)C[C@@H](C)[C@]12Oc1c(Cl)c(OC)cc(OC)c1C2=O`: the result in assay [1], in assay [2], in assay [3], in assay [4], in assay [5] and in assay [6] was inactive. The result in assay [7], in [8], in [9], in assay [17], in assay [16] and in [10] was inactive. Moreover, the result in [11], in assay [12] and in [13] was inactive.
For the compound `Cc1cc(Cc2cc(C)cc(C(C)(C)C)c2O)c(O)c(C(C)(C)C)c1`, the compound was classed as inactive in [1], in assay [3], in assay [4], in assay [8], in assay [9] and in [17]. Also, the compound was classed as inactive in assay [18]. In addition, the AC50 is 56.6 µM (active) in [2], 25 µM (active) in assay [5], 25.6 µM (active) in assay [12] and 180 µM (active) in [13].
In the case of `O=C1c2ccc(O)c(O)c2C(=O)c2c(O)ccc(O)c21`, the result in [1], in [2], in [3], in assay [5], in assay [15] and in assay [8] was inactive. Also, the compound was called inactive in [9], in assay [17], in assay [16], in assay [18], in assay [11] and in [12]. The outcome in assay [13] was inactive. The concentration at half-maximal activity (AC50) in assay [4] is 4.53 µM (active).
